According to the supplement of paper PMC11732987, “Enantioselective OTUD7B fragment discovery through chemoproteomics screening and high-throughput optimisation” (Communications Chemistry, 2025):

Experiments:
Experiment in all cases: log2 ratio of Biotin-Ahx-Ub-VS probe labelling (fragment/DMSO); higher = less target engagement (more negative = stronger competition), active = hit call of the paper (q ≤ 0.05, log2 ratio ≤ -1)
Settings in all cases: compound concentration: 200 uM; treatment time: 3 h
USP42 = target: T1, USP42 (UniProt Q9H9J4)
T1 sequence (whole entry): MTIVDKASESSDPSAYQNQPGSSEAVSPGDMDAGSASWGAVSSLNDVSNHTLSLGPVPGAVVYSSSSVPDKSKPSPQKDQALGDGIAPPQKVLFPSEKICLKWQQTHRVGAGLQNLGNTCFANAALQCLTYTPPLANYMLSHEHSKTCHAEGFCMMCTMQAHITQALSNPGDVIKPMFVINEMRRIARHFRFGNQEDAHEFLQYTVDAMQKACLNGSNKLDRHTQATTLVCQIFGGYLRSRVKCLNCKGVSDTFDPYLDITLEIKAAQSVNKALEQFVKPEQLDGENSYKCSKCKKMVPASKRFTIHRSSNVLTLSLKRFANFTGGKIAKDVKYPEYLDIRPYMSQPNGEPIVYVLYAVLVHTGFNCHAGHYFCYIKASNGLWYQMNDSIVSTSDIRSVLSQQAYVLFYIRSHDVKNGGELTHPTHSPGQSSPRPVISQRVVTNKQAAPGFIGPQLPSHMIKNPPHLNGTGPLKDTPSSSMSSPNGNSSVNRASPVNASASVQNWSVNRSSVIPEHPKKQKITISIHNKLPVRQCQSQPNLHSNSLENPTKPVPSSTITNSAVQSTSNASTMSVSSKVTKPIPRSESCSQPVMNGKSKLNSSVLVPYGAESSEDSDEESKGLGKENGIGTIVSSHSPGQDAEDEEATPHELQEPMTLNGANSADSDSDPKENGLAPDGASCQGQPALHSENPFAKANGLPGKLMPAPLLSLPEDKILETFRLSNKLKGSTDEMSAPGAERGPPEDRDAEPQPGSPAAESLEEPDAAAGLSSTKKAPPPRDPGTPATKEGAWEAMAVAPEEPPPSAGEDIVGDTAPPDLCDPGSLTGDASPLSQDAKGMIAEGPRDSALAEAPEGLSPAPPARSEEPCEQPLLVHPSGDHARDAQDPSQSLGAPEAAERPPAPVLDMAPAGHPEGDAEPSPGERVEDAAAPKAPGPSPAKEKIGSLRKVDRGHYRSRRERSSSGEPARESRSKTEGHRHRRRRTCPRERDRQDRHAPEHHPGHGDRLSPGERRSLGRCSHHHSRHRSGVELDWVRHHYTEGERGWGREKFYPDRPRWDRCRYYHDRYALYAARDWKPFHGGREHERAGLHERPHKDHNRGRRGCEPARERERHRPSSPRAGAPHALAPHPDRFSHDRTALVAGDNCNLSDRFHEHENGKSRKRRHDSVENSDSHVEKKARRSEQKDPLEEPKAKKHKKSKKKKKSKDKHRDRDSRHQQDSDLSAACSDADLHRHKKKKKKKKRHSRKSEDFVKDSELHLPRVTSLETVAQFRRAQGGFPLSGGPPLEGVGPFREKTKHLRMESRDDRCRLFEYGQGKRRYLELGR
Outline: (§1)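 HEK293T lysate (495 µg per sample, in Tris/CHAPS/IGEPAL buffer with protease inhibitors) was exposed in triplicate for 3 h to fragment at 200 µM or to vehicle, then to Biotin-Ahx-Ub-VS at 0.5 µM final for 1 h. Labelled DUBs were enriched on NeutrAvidin, digested with LysC and trypsin, and analysed by diaPASEF LC-MS/MS. Spectronaut label-free quantities were normalised to the global median, and values are average log2 ratios of fragment over vehicle from an unpaired t-test. Only proteins with ≥2 unique peptides were used.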

USP46 = USP46 (UniProt P62068)
Outline: as §1

USP47 = target: T2, USP47 (UniProt Q96K76)
T2 sequence (whole entry): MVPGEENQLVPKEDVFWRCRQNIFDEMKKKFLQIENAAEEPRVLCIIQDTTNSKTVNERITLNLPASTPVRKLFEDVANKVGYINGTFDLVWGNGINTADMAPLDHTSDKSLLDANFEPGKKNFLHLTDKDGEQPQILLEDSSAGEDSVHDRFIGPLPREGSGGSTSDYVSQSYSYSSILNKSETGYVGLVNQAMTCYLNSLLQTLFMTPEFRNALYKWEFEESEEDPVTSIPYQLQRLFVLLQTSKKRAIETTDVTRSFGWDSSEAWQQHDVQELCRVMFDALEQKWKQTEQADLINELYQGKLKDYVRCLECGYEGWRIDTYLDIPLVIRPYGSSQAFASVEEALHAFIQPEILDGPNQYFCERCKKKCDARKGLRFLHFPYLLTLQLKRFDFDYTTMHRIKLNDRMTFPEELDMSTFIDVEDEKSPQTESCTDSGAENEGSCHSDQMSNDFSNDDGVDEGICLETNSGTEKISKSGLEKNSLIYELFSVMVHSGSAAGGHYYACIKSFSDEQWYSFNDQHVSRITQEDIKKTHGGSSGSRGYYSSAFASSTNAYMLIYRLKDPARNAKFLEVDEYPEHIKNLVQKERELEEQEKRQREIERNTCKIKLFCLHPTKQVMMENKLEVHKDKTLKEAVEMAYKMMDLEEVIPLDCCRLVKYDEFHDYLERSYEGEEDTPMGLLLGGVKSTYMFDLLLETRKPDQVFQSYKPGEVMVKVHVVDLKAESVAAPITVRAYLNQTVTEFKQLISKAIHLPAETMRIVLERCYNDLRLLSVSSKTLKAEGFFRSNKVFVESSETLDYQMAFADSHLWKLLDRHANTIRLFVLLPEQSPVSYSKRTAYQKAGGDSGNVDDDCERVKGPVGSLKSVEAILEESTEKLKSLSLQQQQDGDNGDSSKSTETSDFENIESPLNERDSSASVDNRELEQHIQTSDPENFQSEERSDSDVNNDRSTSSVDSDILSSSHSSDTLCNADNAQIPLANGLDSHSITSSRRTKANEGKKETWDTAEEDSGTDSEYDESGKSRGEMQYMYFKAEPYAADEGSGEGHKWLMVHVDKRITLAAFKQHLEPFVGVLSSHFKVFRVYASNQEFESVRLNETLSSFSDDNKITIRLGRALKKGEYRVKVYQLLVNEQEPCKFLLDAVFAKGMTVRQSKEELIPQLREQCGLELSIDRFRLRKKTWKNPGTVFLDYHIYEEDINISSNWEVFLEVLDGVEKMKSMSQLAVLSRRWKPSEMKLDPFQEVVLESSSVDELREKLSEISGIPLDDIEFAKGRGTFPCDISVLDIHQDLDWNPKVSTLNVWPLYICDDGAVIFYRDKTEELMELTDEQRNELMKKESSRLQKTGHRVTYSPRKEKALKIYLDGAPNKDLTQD
Outline: as §1

USP48 = target: T3, USP48 (UniProt Q86UV5)
T3 sequence (whole entry): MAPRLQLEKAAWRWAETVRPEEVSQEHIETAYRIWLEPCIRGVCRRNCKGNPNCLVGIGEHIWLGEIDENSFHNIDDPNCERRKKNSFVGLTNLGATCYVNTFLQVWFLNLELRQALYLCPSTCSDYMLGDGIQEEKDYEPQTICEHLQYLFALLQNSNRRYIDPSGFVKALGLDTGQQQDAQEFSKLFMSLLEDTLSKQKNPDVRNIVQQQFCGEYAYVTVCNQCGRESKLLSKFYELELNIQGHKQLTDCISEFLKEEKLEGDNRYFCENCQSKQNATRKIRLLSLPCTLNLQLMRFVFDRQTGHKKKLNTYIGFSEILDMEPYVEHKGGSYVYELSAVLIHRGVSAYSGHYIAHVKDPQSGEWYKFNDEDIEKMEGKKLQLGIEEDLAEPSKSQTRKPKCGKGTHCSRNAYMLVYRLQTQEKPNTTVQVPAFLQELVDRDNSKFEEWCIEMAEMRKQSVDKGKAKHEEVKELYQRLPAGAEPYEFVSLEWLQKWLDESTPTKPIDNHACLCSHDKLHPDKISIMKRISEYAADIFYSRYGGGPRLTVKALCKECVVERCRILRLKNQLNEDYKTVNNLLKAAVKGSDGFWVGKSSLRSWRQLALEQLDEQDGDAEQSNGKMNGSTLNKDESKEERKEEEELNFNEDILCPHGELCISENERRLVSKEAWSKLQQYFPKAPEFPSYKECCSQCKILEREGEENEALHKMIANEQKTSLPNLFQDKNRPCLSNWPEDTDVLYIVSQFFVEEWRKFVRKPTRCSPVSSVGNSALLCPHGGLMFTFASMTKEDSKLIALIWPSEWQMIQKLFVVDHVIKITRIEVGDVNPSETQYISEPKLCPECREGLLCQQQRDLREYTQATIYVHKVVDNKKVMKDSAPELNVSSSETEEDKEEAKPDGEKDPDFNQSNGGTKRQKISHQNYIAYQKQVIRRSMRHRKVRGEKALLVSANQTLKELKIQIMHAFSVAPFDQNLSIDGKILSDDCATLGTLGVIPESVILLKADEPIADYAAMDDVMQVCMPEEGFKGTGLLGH
Outline: as §1

USP5 = target: T4, USP5 (UniProt P45974)
T4 sequence (whole entry): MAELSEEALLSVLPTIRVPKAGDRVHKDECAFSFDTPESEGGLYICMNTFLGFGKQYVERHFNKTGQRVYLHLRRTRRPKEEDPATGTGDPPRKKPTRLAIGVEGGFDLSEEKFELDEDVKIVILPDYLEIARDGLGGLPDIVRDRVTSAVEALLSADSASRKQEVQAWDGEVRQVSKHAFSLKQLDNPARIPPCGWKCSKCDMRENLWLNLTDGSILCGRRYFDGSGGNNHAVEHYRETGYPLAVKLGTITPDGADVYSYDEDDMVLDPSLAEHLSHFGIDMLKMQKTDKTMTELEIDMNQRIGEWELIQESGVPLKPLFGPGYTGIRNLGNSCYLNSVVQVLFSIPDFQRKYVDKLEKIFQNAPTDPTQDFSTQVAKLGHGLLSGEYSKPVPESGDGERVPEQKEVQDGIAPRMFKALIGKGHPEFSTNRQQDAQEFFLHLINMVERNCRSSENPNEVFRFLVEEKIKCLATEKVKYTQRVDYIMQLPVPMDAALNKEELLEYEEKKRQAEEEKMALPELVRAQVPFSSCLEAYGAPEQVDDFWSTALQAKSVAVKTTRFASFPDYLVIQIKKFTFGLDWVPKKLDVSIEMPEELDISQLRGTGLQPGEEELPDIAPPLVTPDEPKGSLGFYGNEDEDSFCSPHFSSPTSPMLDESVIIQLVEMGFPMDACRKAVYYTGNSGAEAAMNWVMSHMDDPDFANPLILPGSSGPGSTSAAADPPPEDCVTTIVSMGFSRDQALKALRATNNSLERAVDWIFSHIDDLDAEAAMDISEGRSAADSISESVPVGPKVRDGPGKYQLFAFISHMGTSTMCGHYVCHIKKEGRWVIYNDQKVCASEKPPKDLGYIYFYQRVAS
Outline: as §1

USP54 = USP54 (UniProt Q70EL1)
Outline: as §1

USP7 = USP7 (UniProt Q93009)
Outline: as §1

USP8 = target: T5, USP8 (UniProt P40818)
T5 sequence (whole entry): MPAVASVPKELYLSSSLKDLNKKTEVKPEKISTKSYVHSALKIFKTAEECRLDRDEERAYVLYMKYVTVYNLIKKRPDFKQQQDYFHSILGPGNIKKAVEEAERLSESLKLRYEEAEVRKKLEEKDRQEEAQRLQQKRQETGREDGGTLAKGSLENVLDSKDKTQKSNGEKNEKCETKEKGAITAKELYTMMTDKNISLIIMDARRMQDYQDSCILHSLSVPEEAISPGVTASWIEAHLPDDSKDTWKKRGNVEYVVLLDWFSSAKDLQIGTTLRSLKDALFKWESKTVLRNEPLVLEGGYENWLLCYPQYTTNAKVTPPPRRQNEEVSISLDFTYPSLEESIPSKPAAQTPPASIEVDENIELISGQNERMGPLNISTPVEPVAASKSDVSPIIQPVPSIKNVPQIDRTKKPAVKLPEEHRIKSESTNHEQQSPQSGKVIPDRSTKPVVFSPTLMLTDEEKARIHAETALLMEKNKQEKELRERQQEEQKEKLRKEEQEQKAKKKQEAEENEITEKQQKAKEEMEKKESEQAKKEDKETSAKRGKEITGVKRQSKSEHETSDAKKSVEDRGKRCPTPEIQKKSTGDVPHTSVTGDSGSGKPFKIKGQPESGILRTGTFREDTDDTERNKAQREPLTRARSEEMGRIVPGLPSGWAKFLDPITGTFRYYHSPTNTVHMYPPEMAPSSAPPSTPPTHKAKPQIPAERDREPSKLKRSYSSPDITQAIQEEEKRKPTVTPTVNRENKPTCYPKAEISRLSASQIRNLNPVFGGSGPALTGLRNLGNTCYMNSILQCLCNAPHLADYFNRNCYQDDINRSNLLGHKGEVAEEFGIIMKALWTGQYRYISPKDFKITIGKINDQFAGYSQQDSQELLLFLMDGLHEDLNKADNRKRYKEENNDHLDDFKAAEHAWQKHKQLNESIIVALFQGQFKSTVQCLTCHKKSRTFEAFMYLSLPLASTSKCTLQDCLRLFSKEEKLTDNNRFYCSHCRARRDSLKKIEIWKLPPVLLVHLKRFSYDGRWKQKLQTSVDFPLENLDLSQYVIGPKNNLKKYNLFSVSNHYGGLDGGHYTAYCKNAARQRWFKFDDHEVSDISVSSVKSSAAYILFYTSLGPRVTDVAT
Outline: as §1

Measured: log2 ratio of Biotin-Ahx-Ub-VS probe labelling

USP7, sequence (Q93009 whole entry, looked up): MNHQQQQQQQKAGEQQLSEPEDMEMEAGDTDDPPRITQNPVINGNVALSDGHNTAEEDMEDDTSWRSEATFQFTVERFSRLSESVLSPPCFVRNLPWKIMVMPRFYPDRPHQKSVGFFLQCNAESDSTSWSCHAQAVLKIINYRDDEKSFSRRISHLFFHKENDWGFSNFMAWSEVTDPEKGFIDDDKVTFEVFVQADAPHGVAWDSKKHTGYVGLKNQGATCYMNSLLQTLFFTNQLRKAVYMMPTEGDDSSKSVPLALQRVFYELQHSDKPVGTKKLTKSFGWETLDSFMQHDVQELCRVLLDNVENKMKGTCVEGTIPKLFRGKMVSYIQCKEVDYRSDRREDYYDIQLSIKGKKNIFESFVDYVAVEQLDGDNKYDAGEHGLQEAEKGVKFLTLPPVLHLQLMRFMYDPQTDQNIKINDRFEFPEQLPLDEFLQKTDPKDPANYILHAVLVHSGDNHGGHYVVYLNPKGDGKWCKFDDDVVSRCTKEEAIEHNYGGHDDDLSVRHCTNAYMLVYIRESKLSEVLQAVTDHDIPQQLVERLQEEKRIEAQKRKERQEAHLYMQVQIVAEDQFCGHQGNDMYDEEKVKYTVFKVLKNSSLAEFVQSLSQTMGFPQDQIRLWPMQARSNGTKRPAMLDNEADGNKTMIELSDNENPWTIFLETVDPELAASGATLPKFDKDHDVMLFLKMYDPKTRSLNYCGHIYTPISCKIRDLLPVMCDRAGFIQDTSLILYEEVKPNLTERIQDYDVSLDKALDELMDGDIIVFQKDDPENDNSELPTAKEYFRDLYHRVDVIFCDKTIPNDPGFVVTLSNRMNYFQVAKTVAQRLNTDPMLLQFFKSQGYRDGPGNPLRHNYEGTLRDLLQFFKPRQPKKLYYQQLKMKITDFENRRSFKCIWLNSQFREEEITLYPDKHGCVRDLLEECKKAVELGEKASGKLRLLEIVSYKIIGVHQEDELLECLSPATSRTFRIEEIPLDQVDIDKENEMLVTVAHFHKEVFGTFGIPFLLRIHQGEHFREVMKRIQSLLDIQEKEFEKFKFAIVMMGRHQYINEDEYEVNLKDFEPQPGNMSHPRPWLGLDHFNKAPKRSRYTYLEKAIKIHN
USP46, sequence (P62068 whole entry): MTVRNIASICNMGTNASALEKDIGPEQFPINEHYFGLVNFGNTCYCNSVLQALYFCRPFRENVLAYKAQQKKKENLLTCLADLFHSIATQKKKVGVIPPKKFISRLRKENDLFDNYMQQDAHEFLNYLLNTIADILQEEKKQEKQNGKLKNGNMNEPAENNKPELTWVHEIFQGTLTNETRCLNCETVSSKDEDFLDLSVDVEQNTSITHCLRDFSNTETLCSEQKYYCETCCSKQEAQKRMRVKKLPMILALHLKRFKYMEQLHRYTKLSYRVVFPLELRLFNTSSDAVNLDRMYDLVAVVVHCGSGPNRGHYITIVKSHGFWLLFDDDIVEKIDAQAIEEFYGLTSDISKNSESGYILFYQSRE
USP54, sequence (Q70EL1 whole entry): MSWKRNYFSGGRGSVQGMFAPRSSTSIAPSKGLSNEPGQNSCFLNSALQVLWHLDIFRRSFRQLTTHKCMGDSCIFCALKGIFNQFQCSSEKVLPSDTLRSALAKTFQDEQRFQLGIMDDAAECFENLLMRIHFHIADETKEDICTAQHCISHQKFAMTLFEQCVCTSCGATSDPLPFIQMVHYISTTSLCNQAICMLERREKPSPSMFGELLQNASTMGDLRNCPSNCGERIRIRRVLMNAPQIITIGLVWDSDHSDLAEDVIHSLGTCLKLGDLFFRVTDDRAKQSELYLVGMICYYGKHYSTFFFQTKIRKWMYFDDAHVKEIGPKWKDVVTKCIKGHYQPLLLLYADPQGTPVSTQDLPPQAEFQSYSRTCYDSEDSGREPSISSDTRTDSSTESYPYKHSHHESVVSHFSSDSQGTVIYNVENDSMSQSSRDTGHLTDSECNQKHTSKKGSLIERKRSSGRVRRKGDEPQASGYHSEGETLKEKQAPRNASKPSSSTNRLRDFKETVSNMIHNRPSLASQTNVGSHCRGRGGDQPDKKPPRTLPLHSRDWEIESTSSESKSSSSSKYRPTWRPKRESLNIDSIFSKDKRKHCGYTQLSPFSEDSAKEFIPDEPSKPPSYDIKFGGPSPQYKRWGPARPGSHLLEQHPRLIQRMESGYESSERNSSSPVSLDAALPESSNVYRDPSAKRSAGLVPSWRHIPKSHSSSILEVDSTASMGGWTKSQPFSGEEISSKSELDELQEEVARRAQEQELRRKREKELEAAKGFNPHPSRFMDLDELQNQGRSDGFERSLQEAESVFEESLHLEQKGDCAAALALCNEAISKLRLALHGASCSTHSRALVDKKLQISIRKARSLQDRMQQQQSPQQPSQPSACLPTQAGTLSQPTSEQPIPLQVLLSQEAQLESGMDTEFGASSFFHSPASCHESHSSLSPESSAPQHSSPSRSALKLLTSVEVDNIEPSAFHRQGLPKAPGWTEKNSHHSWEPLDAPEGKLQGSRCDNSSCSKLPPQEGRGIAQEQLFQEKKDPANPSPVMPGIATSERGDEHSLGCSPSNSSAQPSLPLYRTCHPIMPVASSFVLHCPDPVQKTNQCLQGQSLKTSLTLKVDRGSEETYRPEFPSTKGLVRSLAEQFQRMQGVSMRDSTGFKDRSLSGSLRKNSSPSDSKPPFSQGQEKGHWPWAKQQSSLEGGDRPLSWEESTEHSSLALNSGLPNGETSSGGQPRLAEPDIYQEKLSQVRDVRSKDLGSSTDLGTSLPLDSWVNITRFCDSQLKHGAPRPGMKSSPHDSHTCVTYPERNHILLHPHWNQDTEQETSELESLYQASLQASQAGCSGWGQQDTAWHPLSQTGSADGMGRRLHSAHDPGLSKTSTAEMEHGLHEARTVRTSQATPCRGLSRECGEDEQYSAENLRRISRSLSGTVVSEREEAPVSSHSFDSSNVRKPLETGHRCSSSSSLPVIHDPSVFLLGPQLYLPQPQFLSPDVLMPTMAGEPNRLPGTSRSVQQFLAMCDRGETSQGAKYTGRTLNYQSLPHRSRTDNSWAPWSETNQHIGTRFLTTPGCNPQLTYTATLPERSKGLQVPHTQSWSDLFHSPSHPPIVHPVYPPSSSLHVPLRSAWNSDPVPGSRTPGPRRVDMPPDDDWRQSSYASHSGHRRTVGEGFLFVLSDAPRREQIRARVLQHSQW

CC(=O)C1CCCCN1C(=O)CCl (stereo not drawn)
inactive: USP42 0.359 | USP46 0.0148 | USP47 -0.0598 | USP48 -0.362 | USP5 -0.139 | USP54 0.498 | USP7 -0.172 | USP8 0.076
